From PubChem BioAssay (Tox21)
Values joined by “and” are separate entries in the source; they are usually repeats but may differ in a detail not shown here. Equal values may be shown once. Some compounds were tested as several samples or in several runs, with calls that do not always agree. Active and inactive are the calls of the source. Unless noted, the call rests on the fitted dose curve; in most records, active means well fitted curve in the direction sought with a large enough effect in the repeat runs; inconclusive means weak or mixed curves; inactive means no such curve, though single readings can be large; an effect the other way counts as inactive or inconclusive.

Tests used:
[1] = qHTS assay to identify small molecule antagonists of the thyroid receptor (TR) signaling pathway (AID 743065); further: nearly all actives have a fitted effect of over 55% in size; further: potency means the concentration at half of the fitted maximal effect
How it was run: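 Antagonism measured as loss of luciferase signal in GH3 cells stably carrying a TRE-luciferase reporter, co-treated with compound and T3 (1 nM final) for 23.5 h at 37 C. Viability was read in the same well by CellTiter-Fluor.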

[2] = tested on: thyroid hormone receptor (rat, GH3 cells); test: qHTS assay to identify small molecule agonists of the thyroid receptor (TR) signaling pathway (AID 743066; calls by dose curve)
[3] = qHTS assay to identify small molecule antagonists of the estrogen receptor alpha (ER-alpha) signaling pathway - cell viability counter screen (AID 743074; calls by dose curve;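 further: HEK293 cells carrying ER-alpha-UAS-bla reporter stimulated with 17beta-estradiol; nearly all actives have a fitted effect of over 45% in size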; further: potency means the concentration at half of the fitted maximal effect)
[4] = qHTS assay to identify small molecule antagonists of the estrogen receptor alpha (ER-alpha) signaling pathway using the BG1 cell line - cell viability counter screen (AID 743081);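 further: compound given together with 17beta-estradiol as the ER stimulus; nearly all actives have a fitted effect of over 45% in size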; further: potency means the concentration at half of the fitted maximal effect
Aromatase (Homo sapiens) = Aromatase (Homo sapiens) (UniProt P11511); test: qHTS assay to identify aromatase inhibitors (AID 743083); further: nearly all actives have a fitted effect of over 55% in size; further: potency means the concentration at half of the fitted maximal effect
[5] = qHTS assay to identify aromatase inhibitors - cell viability counter screen (AID 743084);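 further: cells stimulated with testosterone during compound exposure; nearly all actives have a fitted effect of over 55% in size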; further: potency means the concentration at half of the fitted maximal effect
[6] = biological target: Estrogen receptor (Homo sapiens) (UniProt P03372); test: qHTS assay to identify small molecule antagonists of the estrogen receptor alpha (ER-alpha) signaling pathway (AID 743069; active means well fitted curve in the direction sought with a large enough effect in the signal ratio in the repeat runs, not every such curve was filed as active; inconclusive means weak or mixed curves, or effect the other way; inactive means no such curve, though single readings can be large or run the other way; the % refers to the signal ratio; further: potency means the concentration at half of the fitted maximal effect)
How it was run: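 ER-alpha-UAS-bla GripTite HEK293 line; 2% charcoal-stripped FBS overnight; plated, 4 hr 37C/5% CO2; cpd in DMSO + 17beta-estradiol, 18 hr 37C; LiveBLAzer B/G FRET substrate 2 hr RT; fluorescence intensity.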

[7] = biological target: Estrogen receptor (Homo sapiens) (UniProt P03372); test: qHTS assay to identify small molecule agonists of the estrogen receptor alpha (ER-alpha) signaling pathway (AID 743075; calls by dose curve;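 further: HEK293 GripTite cells with ER-alpha and UAS-driven beta-lactamase reporter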; further: potency means the concentration at half of the fitted maximal effect)
[8] = biological target: Estrogen receptor (Homo sapiens) (UniProt P03372); test: qHTS assay to identify small molecule agonists of the estrogen receptor alpha (ER-alpha) signaling pathway using the BG1 cell line (AID 743079); settings: BG1Luc4E2 cells, ERE-luciferase agonist, 22 h; activation: at 70.3 µM (top of the series); further: nearly all actives have a fitted effect of over 20% in size; further: potency means the concentration at half of the fitted maximal effect
[9] = qHTS assay to identify small molecule antagonists of the estrogen receptor alpha (ER-alpha) signaling pathway using the BG1 cell line (AID 743080; calls by dose curve;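 further: BG1 cells stimulated with 17beta-estradiol alongside compound; nearly all actives have a fitted effect of over 25% in size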; further: potency means the concentration at half of the fitted maximal effect)
How it was run: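 Seeding, 24 h rest, compound transfer from DMSO, 17beta-estradiol addition, 21.5 h incubation, CellTiter-Fluor (30 min, 37 C), then ONE-Glo (30 min, room temperature): this sequence was run on BG1-Luc-4E2 reporter cells.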

Measured: Potency

Chain of Estrogen receptor (Homo sapiens) (P03372 whole entry, looked up): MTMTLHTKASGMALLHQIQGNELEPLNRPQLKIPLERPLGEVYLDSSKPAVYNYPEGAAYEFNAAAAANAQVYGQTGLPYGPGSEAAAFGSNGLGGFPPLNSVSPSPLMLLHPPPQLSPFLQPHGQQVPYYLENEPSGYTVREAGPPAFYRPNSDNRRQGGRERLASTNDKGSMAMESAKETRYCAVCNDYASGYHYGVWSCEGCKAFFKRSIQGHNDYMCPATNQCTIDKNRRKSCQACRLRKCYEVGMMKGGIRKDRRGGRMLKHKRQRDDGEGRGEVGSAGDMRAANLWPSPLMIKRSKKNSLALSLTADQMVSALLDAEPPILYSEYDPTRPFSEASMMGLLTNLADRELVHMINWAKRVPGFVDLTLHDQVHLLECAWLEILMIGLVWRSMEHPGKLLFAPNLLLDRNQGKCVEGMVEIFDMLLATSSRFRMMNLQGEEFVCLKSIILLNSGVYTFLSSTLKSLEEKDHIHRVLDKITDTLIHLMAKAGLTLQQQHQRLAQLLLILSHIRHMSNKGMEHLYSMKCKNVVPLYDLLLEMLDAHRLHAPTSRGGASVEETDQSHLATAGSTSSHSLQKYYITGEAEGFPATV
Chain of Aromatase (Homo sapiens) (P11511 whole entry, looked up): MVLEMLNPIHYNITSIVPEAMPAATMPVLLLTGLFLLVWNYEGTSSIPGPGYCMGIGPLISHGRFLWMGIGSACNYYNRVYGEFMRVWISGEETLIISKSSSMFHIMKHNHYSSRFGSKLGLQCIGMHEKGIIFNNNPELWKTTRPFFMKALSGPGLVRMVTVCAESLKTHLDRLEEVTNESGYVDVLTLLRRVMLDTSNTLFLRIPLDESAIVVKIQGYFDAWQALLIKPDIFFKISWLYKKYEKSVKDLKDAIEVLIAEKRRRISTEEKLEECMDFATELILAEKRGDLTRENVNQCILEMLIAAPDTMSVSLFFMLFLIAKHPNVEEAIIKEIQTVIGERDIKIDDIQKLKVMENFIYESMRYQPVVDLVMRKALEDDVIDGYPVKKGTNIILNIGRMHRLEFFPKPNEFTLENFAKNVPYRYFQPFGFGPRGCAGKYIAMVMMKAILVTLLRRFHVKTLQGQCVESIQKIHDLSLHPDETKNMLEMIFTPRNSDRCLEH

Cc1cnc(C)c(C)n1
inactive: [1] | [2] | [3] | [4] | Aromatase (Homo sapiens) | [5]

CCOC(=O)C(C)Oc1ccc(Oc2nc3ccc(Cl)cc3o2)cc1 (stereo not given)
inactive: [1] | [2] | [3] | [4] | Aromatase (Homo sapiens) | [5]

O=C(CCCCCCCCC#CI)Oc1ccccc1
active: [1] 13.3 µM
inactive: [2] | [4] | Aromatase (Homo sapiens) | [5]

CCCCCCCC/C=C\CCCCCCCC(=O)OC
inactive: [1] | [2] | [3] | [4] | Aromatase (Homo sapiens) | [5]

CCCCN(CCCC)CCCOC(=O)c1ccc(N)cc1
inactive: [1] | [2] | [3] | Aromatase (Homo sapiens) | [5]

CCOC(=O)[C@@H](C)Oc1ccc(Oc2nc3ccc(Cl)cc3o2)cc1
inactive: [1] | [2] | [3] | [4] | Aromatase (Homo sapiens) | [5]

CNCCCC1c2ccccc2C=Cc2ccccc21
inactive: [6] | [3] | [7] | [8] | [9] | [4] | Aromatase (Homo sapiens) | [5]
active: [1] 11.4 µM

Cc1ccccc1N1C(=O)c2cc(S(N)(=O)=O)c(Cl)cc2NC1C (stereo not given)
inactive: [1] | [2] | [3] | [4] | Aromatase (Homo sapiens) | [5]

CN1CCN(CCCN2c3ccccc3Sc3ccc(S(=O)(=O)N(C)C)cc32)CC1
inactive: [2] | [3] | [4] | Aromatase (Homo sapiens) | [5]
active: [1] 11.4 µM

CCc1c2c(nc3ccc(OC(=O)N4CCC(N5CCCCC5)CC4)cc13)-c1cc3c(c(=O)n1C2)COC(=O)[C@]3(O)CC
active: [1] 23.7 µM | [9] 11.9 µM
inactive: [2] | [7] | [4] | Aromatase (Homo sapiens)

C=C(C)C(=O)OCCOC(=O)CC(C)=O
inactive: [1] | [2] | [3] | [4] | Aromatase (Homo sapiens) | [5]

Nc1nc(Cl)nc2c1ncn2[C@@H]1O[C@H](CO)[C@@H](O)[C@@H]1F
active: [1] 0.133 µM | [9] 3.76 µM
inactive: [2] | [7] | [8] | [4] | [5]

CC1CC(O)CC(C)(C)C1 (stereo not given)
inactive: [1] | [2] | [3] | [4] | Aromatase (Homo sapiens) | [5]

Cc1ccc(/C=N/n2c(-c3ccccc3)csc2=S)cc1
inactive: [2] | [4] | [5]
active: [1] 23.7 µM

CC[C@@H]([C@H](C)O)n1ncn(-c2ccc(N3CCN(c4ccc(OC[C@@H]5CO[C@@](Cn6cncn6)(c6ccc(F)cc6F)C5)cc4)CC3)cc2)c1=O
active: [1] 26.6 µM
inactive: [2] | [3] | Aromatase (Homo sapiens) | [5]

CC1(C)C(=O)N(Br)C(=O)N1Cl
inactive: [1] | [2] | [3] | [4] | Aromatase (Homo sapiens) | [5]

CO[C@H]1O[C@H](CO)[C@@H](O)[C@H](O)[C@H]1O
inactive: [1] | [2] | [3] | [4] | Aromatase (Homo sapiens) | [5]

Cc1ccc(Nc2nccc(N(C)c3ccc4c(C)n(C)nc4c3)n2)cc1S(N)(=O)=O
active: [1] 6.68 µM
inactive: [2] | [7]

CC(=O)[C@H]1CC[C@H]2[C@@H]3C[C@H](C)C4=CC(=O)CC[C@]4(C)[C@H]3[C@@H](O)C[C@]12C
inactive: [1] | [2] | [3] | [4] | Aromatase (Homo sapiens) | [5]

CC(=N\O)/C(C)=N/O
inactive: [1] | [2] | [3] | [4] | Aromatase (Homo sapiens) | [5]

C=CC(=C)CCCC(C)(C)OC(C)=O
inactive: [1] | [2] | [3] | [4] | Aromatase (Homo sapiens) | [5]

CN(C)C(=O)Nc1ccc(Oc2ccc(Cl)cc2)cc1
inactive: [2] | [3] | [5]
active: [1] 54.5 µM

Fc1c(F)c(F)c(Br)c(F)c1F
inactive: [1] | [2] | [3] | [4] | [5]

CCC(C)=O
inactive: [1] | [2] | [3] | [4] | [5]

CCOC(=O)/C=C/C(=O)O
inactive: [1] | [2] | [7] | [8] | [9] | [4] | Aromatase (Homo sapiens) | [5]

CC(C)(C)C(=O)O
inactive: [1] | [2] | [3] | [4] | Aromatase (Homo sapiens) | [5]

Nc1nccs1
inactive: [1] | [2] | [3] | [4] | Aromatase (Homo sapiens) | [5]

Cc1oc(C)c(C(=O)Nc2ccccc2)c1C
active: [1] 24.3 µM | Aromatase (Homo sapiens) 13.7 µM
inactive: [2] | [7] | [5]

CCc1cccc(N(C)C(N)=Nc2cccc3ccccc23)c1
inactive: [2] | Aromatase (Homo sapiens) | [5]
active: [1] 21.1 µM

NCC1CCCC(CN)C1 (stereo not given)
inactive: [1] | [2] | [3] | [4] | Aromatase (Homo sapiens) | [5]

CO[C@@]12[C@H](COC(N)=O)C3=C(C(=O)C(C)=C(N)C3=O)N1C[C@@H]1N[C@@H]12
active: [1] 1.33 µM | Aromatase (Homo sapiens) 29.8 µM

O=C(CCCN1CCN(c2ccc(F)cc2)CC1)NC1c2ccccc2CSc2ccccc21 (stereo not given)
active: [1] 10.6 µM
inactive: [3] | [7] | [8] | [9]

C=CC(C)(C)CC(=O)OC
inactive: [1] | [3] | [4]

NC(=O)N(O)[C@@H]1COc2cc(OCc3ccccc3)ccc21
inactive: [6] | [3] | [7] | [4] | Aromatase (Homo sapiens) | [5]
active: [1] 61.1 µM

CC1=NN(c2ccc(C(=O)O)cc2)C(=O)C1
inactive: [1] | [3] | [4] | Aromatase (Homo sapiens) | [5]

COCCOC(=O)C1=C(C)NC(C)=C(C(=O)OC/C=C/c2ccccc2)C1c1cccc([N+](=O)[O-])c1 (stereo not given)
inactive: [3] | [7] | [9] | [4]
active: [1] 11.9 µM | [6] 23.9 µM [inconclusive]

Cc1nc2ccccn2c(=O)c1CCN1CCC(C(=O)c2ccc(F)cc2)CC1
inactive: [2] | [6] | [3] | [7] | [8] | [4] | Aromatase (Homo sapiens) | [5]

COc1cc2c(cc1OC)-c1cc(=Nc3c(C)cc(C)cc3C)n(C)c(=O)n1CC2
inactive: [7]
active: [1] 18.8 µM | Aromatase (Homo sapiens) 26.6 µM | [5] 26.6 µM

Cc1cc2nc3ccc(=[N+](C)C)cc-3sc2cc1N
inactive: [3] | [7] | [4]
active: [1] 21.1 µM | Aromatase (Homo sapiens) 5.31 µM | [5] 26.6 µM

CCCOc1ccc(S(=O)(=O)N2CCN(CC)CC2)cc1-c1nc2c(CC)n(Cc3ccccn3)nc2c(=O)[nH]1
inactive: [2] | [3] | [7] | [8] | [9] | [4] | Aromatase (Homo sapiens) | [5]

Cc1nccn1-c1ccc(Sc2cccc(C3(C(N)=O)CCOCC3)c2)cc1
active: [1] 4.86 µM | [6] 0.275 µM [inconclusive] | [9] 1.93 µM | Aromatase (Homo sapiens) 54.5 µM
inactive: [3] | [4] | [5]

CC1=C(/C=C/C(C)=C\C=C\C(C)=C\C(=O)O)C(C)(C)CCC1
inactive: [1] | [3] | [7] | [4] | Aromatase (Homo sapiens)
active: [9] 0.243 µM

C=CC(C)(O)CCCC(C)CCCC(C)CCCC(C)C (stereo not given)
inactive: [1] | [6] | [3] | [7] | [8] | [9] | [4] | Aromatase (Homo sapiens) | [5]

Fc1ccccc1[C@@H](F)COC1CCC(Nc2ncnc3[nH]ncc23)CC1 (stereo not given in full)
inactive: [3] | [4] | [5]
active: [1] 48.6 µM | Aromatase (Homo sapiens) 24.3 µM

CCc1nn(CCCN2CCN(c3cccc(Cl)c3)CC2)c(=O)n1CCOc1ccccc1
inactive: [7]
29.8 µM (active) and inactive: [4]
active: [1] 11.9 µM and 26.6 µM | [3] 23.9 µM | [9] 7.5 µM and 26.6 µM | Aromatase (Homo sapiens) 29.8 µM and 33.5 µM | [5] 29.8 µM

CC(=O)[C@H]1CC[C@H]2[C@@H]3C=CC4=CC(=O)CC[C@@]4(C)[C@@H]3CC[C@]12C
inactive: [2] | [3] | [7] | [8] | [9] | [4] | Aromatase (Homo sapiens) | [5]

CCCCCCCCCCCCCCC[C@H](O)[C@@H](N)CO
inactive: [2] | [6] | [3] | [7] | [8] | [9] | [4] | Aromatase (Homo sapiens) | [5]

CCCCC(CC)C(=O)OCCOCCOCCOCCOC(=O)C(CC)CCCC (stereo not given)
inactive: [2] | [6] | [3] | [7] | [8] | [9] | [4]

C[Si](NC1CCCCC1)(NC1CCCCC1)NC1CCCCC1
inactive: [2] | [6] | [3] | [7] | [8] | [9] | [4] | Aromatase (Homo sapiens) | [5]

COc1ccc(C(=O)c2cccc(O)c2)c(OC)c1
inactive: [2] | [6] | [3] | [4] | Aromatase (Homo sapiens)
active: [7] 24.5 µM [activator] | [8] 6.84 µM | [9] 68.5 µM

CCCCOC(=O)CCS
inactive: [1] | [3] | [7] | [4] | [5]
